The text below walks through data of PubChem BioAssay AID686978 (National Center for Advancing Translational Sciences (NCATS), 2013).

Molecules are shown by their SMILES. Out of some 420,000 compounds screened, about 64,000 (15%) were called active. Not shown: some 27% with an inconclusive outcome. A selection follows. A number with no mark means an inactive call. Calls come from the whole dose curve; as a rule, active = well fitted inhibition curve with a large enough effect; inconclusive = small, poorly fitted or top-dose-only effect; inactive = flat fitted curve, though single readings scatter.
% is set by controls: 0 for no effect and ±100 for the full control effect; potency is the fitted concentration of half-maximal effect.

This experiment is described as follows: qHTS for Inhibitors of human tyrosyl-DNA phosphodiesterase 1 (TDP1): qHTS in cells in absence of CPT. Note: nearly all actives have a fitted effect of over 55% in size. Conditions: DT40 Tdp1-/- hTDP1 cells, no CPT, ATP luminescence, 48 h; activity change, negative = growth inhibition: at 46.2 µM (top of the series). The method, boiled down:
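Readout: luminescence from CellTiter-Glo after 30 min in the dark at RT. Cells: DT40 Tdp1-/- with stable hTDP1, 400/well. Exposure: compounds alone, ≥48 hr, 37 °C.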
In the case of `Cc1ccccc1-n1nc(C)c2c1N=C1C(Cl)=CC(Cl)=CN1C2c1ccc(C(=O)O)cc1` (centres undefined), the “activity change, negative = growth inhibition” value is 14.2%.
For the compound `CCOC(=O)[C@@H]1[C@H]2COc3ccc(Br)cc3[C@H]2N2C(=O)N(c3ccc(C)cc3)C(=O)[C@@]12C`, the Potency is 20.6 µM (active).
As for `Cc1ccc(C)c(S(=O)(=O)Nc2cccc(-n3cnnn3)c2)c1`, the “activity change, negative = growth inhibition” value was 3.02%.
In the case of `CCOc1ccc2[nH]c(=O)c(CN(CCCO)S(=O)(=O)c3ccc(F)cc3)cc2c1`, the Potency is 16.4 µM (active).
For `O=C(CSCc1ccc([N+](=O)[O-])cc1)NCCSCc1ccccc1`, the “activity change, negative = growth inhibition” value was -0.761%.
On the same count and under the same terms, to `COc1ccc(-c2nn3c(-c4ccc(OC)cc4)nnc3c3ccccc23)cc1` belongs 1.41%.
With `CCOC(CNC(=O)C1CCN(S(=O)(=O)c2ccc3nc4c(c(C(=O)O)c3c2)CC(C)CC4)CC1)OCC` (centres undefined), the “activity change, negative = growth inhibition” value is 20.5%.
On to `Cc1ccccc1NC(=O)CN1C(=O)N/C(=C\c2cccn2-c2cccc(C(=O)O)c2)C1=O`, for which the “activity change, negative = growth inhibition” value is -5.12%.
Same read-out and setting: in the case of `COc1ccc(-c2nc3cnc(Oc4ccccc4)nc3n(Cc3cccs3)c2=O)cc1` it was -4.39%; in that of `CN(C)c1ncc2nc(-c3ccc(F)cc3)c(=O)n(Cc3ccc(F)cc3)c2n1`, 15.1%; in that of `COc1ccc(NC(=O)c2sc(N)nc2-c2ccccc2)cc1`, 19.9%.
Turning to `O=C(Cc1c[nH]c2ccccc12)N/N=C/c1cccc(F)c1`, the Potency was 3.66 µM (active).
Take `C=CCC(NCc1ccco1)c1ccc(OC)cc1` (centres undefined): the “activity change, negative = growth inhibition” value is -9.38%.
Consider `CCN(CC(=O)NCc1ccc(Cl)cc1)C(=O)CSc1ccccc1`, for which the “activity change, negative = growth inhibition” value was -21.6%.
As to `CC1(C(=O)Nc2cccc3c2CCCC3)CCN1C(=O)C1(c2ccccc2)CC1` (centres undefined), the Potency was 14.6 µM (active).
As to `COc1cc(C(=O)N2CCOC23CCN(Cc2ccccc2)CC3)cc(OC)c1OC`, the “activity change, negative = growth inhibition” value was -18.3%.
As for `Cc1c(NC(=O)/C=C/C(=O)O)cccc1[N+](=O)[O-]`, the “activity change, negative = growth inhibition” value is 5.13%.
For `COc1cc(OC)c(NC(=O)c2cnc(N3CCCC3)nc2C)cc1Cl`, the “activity change, negative = growth inhibition” value was -19.9%.
Turning to `O=S(=O)(Nc1ccccn1)c1cccc(S(=O)(=O)c2ccc(Cl)cc2)c1`, the “activity change, negative = growth inhibition” value was -14%.
As for `CCC(C)N1C(=O)S/C(=C/c2ccc(Sc3nc4ccccc4[nH]3)o2)C1=O` (centres undefined), the Potency was 11.2 µM (active).
Turning to `COc1cc(OC)cc(C(=O)NCC(=O)OCC(=O)NC(C)CCc2ccccc2)c1` (centres undefined), the “activity change, negative = growth inhibition” value is 6.49%.
On to `O=C(Cc1cccs1)Nc1nnc(SCc2ccc(F)cc2)s1`, for which the “activity change, negative = growth inhibition” value was -8.66%.
For the compound `O=C(CCS(=O)(=O)c1ccccc1)N(Cc1cccnc1)c1nc2c(F)cccc2s1`, the Potency was 2.31 µM (active).
In the case of `O=C(COC(=O)CN1C(=O)C2CCCCC2C1=O)Nc1ccc(F)c(F)c1F` (centres undefined), the “activity change, negative = growth inhibition” value was 10.7%.
Turning to `COc1ccc(Br)cc1/C=N/Nc1ccc(S(=O)(=O)Nc2ccccc2C(=O)O)cc1[N+](=O)[O-]`, the “activity change, negative = growth inhibition” value was -18.5%.
As to `COCC(C)NC(=O)CSc1nc2nn(-c3ccccc3)c(=O)c-2c2n1CCCCC2` (centres undefined), the “activity change, negative = growth inhibition” value was -22.2%.
As to `CCC(=O)Nc1sc(C(=O)Nc2ccccc2)c(C)c1C(=O)OC`, the “activity change, negative = growth inhibition” value is -26.8%.
Regarding `CCn1ccnc1CN(C)C(=O)c1ccc2nc(Cc3ccc(OC)cc3)oc2c1`, the “activity change, negative = growth inhibition” value was -4.12%.
As for `O=c1c(/C=N/O)coc2ccc(Cl)cc12`, the “activity change, negative = growth inhibition” value is -19%.
In the case of `Cn1c(=O)oc2cc(S(=O)(=O)CCC(=O)NCCc3ccc(Cl)cc3)ccc21`, the “activity change, negative = growth inhibition” value is 5.12%.
Consider `CSCC[C@H](NC(=O)NC1CCCC1)C(=O)O`, for which the “activity change, negative = growth inhibition” value is 17.5%.
In the case of `COC(=O)c1ccccc1C(=O)NCc1nc(N2CCCC2)c2cccc(C)c2n1`, the “activity change, negative = growth inhibition” value was 0.141%.
In the case of `COc1ccc(-n2c(SCC(=O)Nc3sc4c(c3C#N)CCCC4)nnc2-c2ccc(O)cc2)cc1`, the “activity change, negative = growth inhibition” value was 10.1%.
Regarding `Oc1ccccc1-c1nc(/C=C/c2ccc(F)cc2)no1`, the “activity change, negative = growth inhibition” value was -29.4%.
Regarding `CC(OC(=O)c1ccc(Cl)cc1O)C(=O)NCCC1=CCCCC1` (centres undefined), the “activity change, negative = growth inhibition” value is -14%.
The same measure, in the same setting: to `O=C(Nc1ccc(CSc2ccccc2)cc1)c1ccc(CN2CCOCC2)cc1` belongs 1.03%.
Consider `O=C(CNS(=O)(=O)c1cccc(C(F)(F)F)c1)Nc1ccccc1F`, for which the “activity change, negative = growth inhibition” value was -2.97%.
For `O=S(=O)(Nc1cc(S(=O)(=O)N2CCOCC2)ccc1N1CCCC1)c1cccs1`, the “activity change, negative = growth inhibition” value is -19.9%.
In the case of `CCCCNCc1ccc(SC)cc1`, the “activity change, negative = growth inhibition” value was -13.6%.
Same read-out and setting: to `C=C(C)Cn1c(N2CCN(CC)CC2)nc2c1c(=O)[nH]c(=O)n2C` belongs -6.62%; to `COC(=O)c1ccc(COc2ccc(/C=C/C(=O)c3ccc(OC)c(CSCC(=O)O)c3)cc2OC)cc1`, -10.6%; to `Cc1ccc(S(=O)(=O)N2CCOCC2)cc1NC(=O)c1ccncc1`, -13.4%.
With `COc1ccc2nc(-c3ccccn3)ccc2c1`, the Potency is 3.26 µM (active).
Take `COc1ccc(OC)c(S(=O)(=O)N2CCCC(C(=O)NCCc3ccccc3)C2)c1` (centres undefined): the “activity change, negative = growth inhibition” value is -23.5%.
Take `COc1ccc(COC(=O)N/N=C(\C)CC(=O)Nc2ccc(Cl)cc2)cc1`: the “activity change, negative = growth inhibition” value is -6.88%.
Regarding `COCCCNC(NC(=O)c1ccc(C)cc1)C(Cl)(Cl)Cl` (centres undefined), the Potency was 14.6 µM (active).
As to `CCOC(=O)c1c(N)nn(C(=O)c2ccccc2)c1-c1ccccc1`, the “activity change, negative = growth inhibition” value is 8.93%.
Still for that read-out and setting: to `C#CCN(N(C)c1ncc(C(F)(F)F)cc1Cl)S(=O)(=O)c1ccc2ccccc2c1` belongs -19.9%.
Turning to `O=C(NCCS(=O)(=O)NCc1ccc(F)cc1)c1ccccc1`, the “activity change, negative = growth inhibition” value was -11.1%.
For `O=S1(=O)N=C(N(CCO)/N=C/c2ccccc2F)c2ccccc21`, the Potency was 0.92 µM (active).
Still for that read-out and setting: to `COCCn1c(C)cc(C2=NNC(=Nc3ccc(F)cc3)SC2)c1C` belongs 14.6 µM (active).
As to `O=C(NCc1cccnc1)c1cnc2ccccc2n1`, the “activity change, negative = growth inhibition” value was -20.8%.
In the case of `O=C(Nc1ccccc1)Oc1cccc2cccnc12`, the Potency was 1.03 µM (active).
Take `COc1cc(OC)cc(C(=O)NC(C(=O)N2CCC2)C(C)C)c1` (centres undefined): the “activity change, negative = growth inhibition” value was -6.14%.
Consider `CCOc1cc(CN2CCCC(CO)(Cc3ccc(F)cc3F)C2)ccc1OC` (centres undefined), for which the “activity change, negative = growth inhibition” value is -19.8%.
On to `COc1ccc(OC)c(Nc2nc3ccccc3n3cnnc23)c1`, for which the “activity change, negative = growth inhibition” value was -28.7%.
The same measure, in the same setting: in the case of `CCOC(=O)C(NC(C)=O)C(=O)Nc1ccc(OC)cc1` (centres undefined) it was -3.87%; in that of `CCCCn1c(SCC(=O)NCC2CCCO2)nc2ccc(N3CCOCC3)cc2c1=O` (centres undefined), -12.7%.
As to `C=CCCC(=O)N1C[C@H]2CON(C)[C@H]2C[C@H]1c1cccc(Nc2ccccc2)c1`, the “activity change, negative = growth inhibition” value is -7.65%.
Consider `COc1ccc(/C=C2\CCc3ccccc3C2=O)c(OC)c1OC`, for which the Potency is 20.6 µM (active).
Consider `Cc1ccc(CN2CC(C(=O)NNC(=O)Cn3ccc(C(F)(F)F)n3)CC2=O)cc1` (centres undefined), for which the “activity change, negative = growth inhibition” value is 8.84%.
Turning to `CCc1cccc(NC(=O)COC(=O)c2cc(=O)c3ccccc3o2)c1`, the “activity change, negative = growth inhibition” value is -0.297%.
In the case of `O=S(=O)(c1cccs1)N1CCN(Cc2ccccc2)CC1`, the “activity change, negative = growth inhibition” value was -5.85%.
As for `COc1cccc(CNC(=O)Cn2c(=O)c3cccn3c3ccc(F)cc32)c1OC`, the “activity change, negative = growth inhibition” value was 6.54%.
